# Assay results taken from PubChem BioAssay AID743279 (National Center for Advancing Translational Sciences (NCATS), 2014).
# About 17,000 (4.7%) of roughly 360,000 compounds were called active. Roughly 5% stayed inconclusive and do not appear here. Only a selection was taken, and actives are over-represented in it overall. Values without a mark were called inactive. Rule as the data show it: active = activity change below about -50%; inconclusive = mostly about -30% to -49%; inactive = weaker than that.
# Assay: qHTS for Inhibitors of Inflammasome Signaling: IL-1-beta AlphaLISA Primary Screen
# Conditions: THP-1 LPS/ATP IL-1B secretion, 16 h; at 57.5 µM, active compounds read low
# Outline: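 Secreted IL-1B measured by AlphaLISA bead assay after 16 h compound exposure of THP-1 cells; compounds (final up to 57.5 uM) added 1 h before LPS (250 ng/mL) and ATP (1.25 mM) stimulation; lower signal means less secretion.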
# % is scaled to controls: 0 for no effect and ±100 for the full control effect.
row,Structure (SMILES),activity change
1,COc1cccc(CNc2nc3cc(-c4csc5ccccc45)sc3c(=O)n2C)c1,-22.5%
2,COc1ccc(-c2nnc(SCC(=O)c3ccco3)n2-c2ccccc2)cc1,-3.17%
3,Cc1cccc(NC(=O)c2nc[nH]c2C(=O)NCC(=O)OCc2ccccc2)c1,5.22%
4,CN(C)C(=O)c1cccc(-c2cnc3c(NC=O)cc(-c4ccc(C(=O)N5CCOCC5)cc4)cn23)c1,-14.1%
5,Brc1ccc(OCCn2ccnc2)cc1,-15%
6,Cc1cc(C)nc(S/C=C/C(=O)c2ccccc2)n1,-104% (active)
7,CCOc1ccc(C2c3[nH]c4ccccc4c3CCN2Cc2cn(CC)nc2C)cc1 (stereo not given),18.2%
8,Cc1ccc(-n2nc(C)c(/C=N/NC(=O)c3cccs3)c2Cl)cc1,-8.79%
9,CC1=C(C(=O)N(C(C)C)C(C)C)CC(CC(=O)NCCCCc2ccccc2)C(=O)N1CCC1=CCCCC1 (stereo not given),-59% (active)
10,COCCNC(=O)COc1ccc(N(C)S(=O)(=O)c2ccc3ccccc3c2)cc1,22.7%
11,C[C@H](CO)N1C[C@H](C)[C@@H](CN(C)S(=O)(=O)c2ccc(Oc3ccccc3)cc2)OCc2cn(nn2)CCCC1=O,4.67%
12,O=C(CSc1nnc(N2CCOCC2)n1-c1cccc(F)c1)N1CCN(c2ccccn2)CC1,2.69%
13,O=c1c2ccccc2ncn1CCc1ccncc1,-6.13%
14,COC(=O)[C@]12CCCCC=C1N(CCC1=CCCCC1)C(=O)[C@H](CC(=O)NCC1CCCCC1)C2,-28.6%
15,CCCCN(C=O)c1c(CC)nc2c(OCCC3CCCCC3)cccn12,-56.6% (active)
16,O=S(=O)(Nc1ccc2[nH]ncc2c1)c1ccccc1Cl,-6.19%
17,O=C(CCc1nc2ccccc2c(=O)[nH]1)OCC(=O)c1cccc(Cl)c1,0%
18,COc1ccc(NC(=O)c2cccc(Cl)c2)c[n+]1[O-],-0.66%
19,COc1ccc(NC(=O)C2Cc3c(-c4ccc5c(c4)OCO5)ccnc3O2)cn1 (stereo not given),22.6%
20,CCOC(=O)CSc1nncc2ccc(OC)c(OC)c12,-8.55%
21,CN(C)c1ccc(/C=C/C(=O)c2ccc(O)cc2)cc1[N+](=O)[O-],-97.8% (active)
22,Cc1ccc2nc(SCC(=O)N3CCN(c4ccccc4)CC3)nc(=O)n2c1,-22.4%
23,COc1ccc(C(=O)Nc2ccccc2C(=O)N2CCN(c3ccccc3)CC2)cc1,0%
24,Cc1ccc(S(=O)(=O)CCC(=O)OCC(=O)N(C)Cc2ccccc2)cc1,8.91%
25,CC(C)c1ccc(CC(=O)N2CCC2(C)C(=O)NS(=O)(=O)c2ccc(C(C)(C)C)cc2)cc1 (stereo not given),19.2%
